Results reported in PubChem BioAssay (NCI).
Compounds without any hit were thinned out: in the full panel of roughly 79,000, 15% have a hit. Unmarked numbers belong to inactive results. The source made the active and inactive calls. Rule as the data show it: active = growth inhibition above about 70%; inactive = the rest.

What was measured:
[1] = NCI Yeast Anticancer Drug Screen. Data for the rad50 strain (AID 155);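 also: 0% = growth of vehicle-only cultures of the same strain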; conditions: S. cerevisiae rad50 strain growth inhibition, active compounds read high
Method in brief: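 Cells are treated with compound, grown, and their growth is then scored against vehicle-only cultures of the same repair-deficient yeast strain.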

[2] = NCI Yeast Anticancer Drug Screen. Data for the mec2-1 strain (AID 157); conditions: S. cerevisiae mec2-1 strain, active compounds read high
Method in brief: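 Using mec2-1 yeast: add compound, measure growth, express inhibition versus vehicle-treated cultures.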

[3] = NCI Yeast Anticancer Drug Screen. Data for the sgs1 mgt1 strain (AID 161);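 also: 0% = growth of cultures given vehicle only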; conditions: S. cerevisiae sgs1 mgt1 strain, active compounds read high
Method in brief: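 Compounds are added to genetically altered yeast, and growth is compared with cultures given vehicle alone to give percent inhibition.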

[4] = NCI Yeast Anticancer Drug Screen. Data for the cln2 rad14 strain (AID 165);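 also: 0% = growth equal to vehicle treated cultures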; conditions: S. cerevisiae cln2 rad14 strain, active compounds read high
Method in brief: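 Yeast strain cln2 rad14, bearing defects in cell cycle control and DNA repair, serves as the test system; values reflect growth inhibition compared with vehicle.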

[5] = NCI Yeast Anticancer Drug Screen. Data for the bub3 strain (AID 167); conditions: S. cerevisiae bub3 mutant strain, active compounds read high
Method in brief: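 Part of a panel of yeast mutants defective in DNA damage repair or cell cycle regulation. Each strain is grown with compound, and inhibition is calculated relative to solvent-treated cultures.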

[6] = NCI Yeast Anticancer Drug Screen. Data for the mlh1 rad18 strain (AID 175); conditions: S. cerevisiae mlh1 rad18 strain growth inhibition, active compounds read high
Method in brief: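 Steps: expose repair-defective yeast to compound; measure growth; express inhibition against vehicle-treated controls.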

[7] = at 5.0 µM (retest, dose inferred, filed as 0.5)
[8] = at 50.0 µM (retest, dose inferred, filed as 5.0)

| SMILES | growth inhibition [1, 7] | growth inhibition [1, 8] | growth inhibition ([1]; at 50.0 µM) | growth inhibition [2, 7] | growth inhibition [2, 8] | growth inhibition ([2]; at 50.0 µM) | growth inhibition [3, 7] | growth inhibition [3, 8] | growth inhibition ([3]; at 50.0 µM) | growth inhibition [4, 7] | growth inhibition [4, 8] | growth inhibition ([4]; at 50.0 µM) | growth inhibition [5, 7] | growth inhibition [5, 8] | growth inhibition ([5]; at 50.0 µM) | growth inhibition [6, 7] | growth inhibition [6, 8] | growth inhibition ([6]; at 50.0 µM) |
| --- | --- | --- | --- | --- | --- | --- | --- | --- | --- | --- | --- | --- | --- | --- | --- | --- | --- | --- |
| COc1ccc(/C=C(\C(=O)c2ccc(O)cc2)c2ccccc2)cc1OC | -5% | 97% (active) | 98.5% (active) | -9% | 97% (active) | 98% (active) | 2% | 98% (active) | 96.2% (active) | -5% | 99% (active) | 93.7% (active) | -4% | 98% (active) | 97.1% (active) | 0% | 99% (active) | 97.5% (active) |
| O=S1Nc2ccccc2S1 (configuration not stated) | 0% | 18% | 58% | -1% | 33% | 85.2% (active) | 2% | 42% | 99.2% (active) | -8% | 37% | 97% (active) | -1% | 77% (active) | 98.7% (active) | -1% | 41% | 96.2% (active) |
| O=C(Nc1ccccc1)C(F)(F)C(F)(F)C(F)(F)F | 6% | 2% | 12.6% | -1% | -24% | 12.7% | 17% | 14% | -0.35% | 5% | 5% | 26.1% | 15% | 27% | -1% | 5% | 28% | 11.6% |
| CC(=O)Nc1[c-]cccc1.CC(=O)Nc1[c-]cccc1.CC(=O)O.CC(=O)O.[Pd].[Pd] | 2% | 31% | 79.8% (active) | -1% | 51% | 87.2% (active) | 17% | 89% (active) | 92.5% (active) | -7% | 25% | 45.1% | -4% | 31% | 58.7% | -1% | 55% | 95.8% (active) |
| Brc1ccc2[nH]c3ccccc3c2c1 | 2% | 33% | 57.7% | -4% | 67% | 44.9% | -3% | 47% | 86.8% (active) | -2% | 65% | 54.2% | 3% | 57% | 55.2% | 4% | 75% (active) | 90% (active) |
| CC(=O)Oc1cc(OC(C)=O)c2cc(Br)ccc2c1OC(C)=O | -5% | 63% | 87.5% (active) | 3% | 47% | 72.8% (active) | -19% | 67% | 62.8% | 0% | 37% | 70.2% (active) | 0% | 65% | 94.1% (active) | 5% | 69% | 90.7% (active) |
| CCCCCCCCCCCCc1ccc(S(=O)(=O)O)cc1.[Zn+2] | -2% | 55% | 78.4% (active) | 19% | 27% | 13.2% | -4% | 59% | 75.3% (active) | 3% | 38% | -49% | -8% | 35% | 6.15% | -2% | 71% (active) | 30.1% |
| CC(=O)NC1C(=O)CC(c2ccccc2)N(C)C1c1ccccc1 (configuration not stated) | 2% | 2% | 7.55% | 2% | 6% | 6.55% | -2% | 1% | 25.3% | 4% | 0% | 36.1% | 2% | 3% | 18% | 1% | -7% | 31.7% |
| CCCC(=O)N(C(=O)CCC)C1=C(Cl)C(=O)c2ccccc2C1=O | 55% | 64% | 29.9% | 95% (active) | 95% (active) | 83.1% (active) | 56% | 72% (active) | 75.1% (active) | 33% | 65% | 74.2% (active) | 91% (active) | 98% (active) | 87.4% (active) | 48% | 64% | 86.6% (active) |
| CCCCCCCCCCCc1ccn[nH]1 | -7% | 98% (active) | 98.4% (active) | 3% | 99% (active) | 99.3% (active) | 9% | 99% (active) | 99.3% (active) | -18% | 99% (active) | 98.3% (active) | 14% | 98% (active) | 99% (active) | -3% | 98% (active) | 98.9% (active) |
| Nc1c2c(=O)[nH]c(=O)c2c(N)c2c(=O)c3ccccc3c(=O)c12 | 36% | 53% | 78.2% (active) | 21% | 47% | 35.8% | 50% | 72% (active) | 38% | -26% | 41% | 34.5% | 21% | 78% (active) | 29.4% | 30% | 59% | 60.6% |
| OCC(c1ccccc1)[P+](c1ccccc1)(c1ccccc1)c1ccccc1 (configuration not stated) | 2% | 34% | 79.2% (active) | -8% | 45% | 49.9% | -9% | 0% | 74.3% (active) | -42% | -1% | 31.9% | 0% | 13% | 26.3% | -14% | 5% | 59.6% |
| CC1CCN(CC(=O)N2c3ccccc3Sc3cc4ccccc4cc32)CC1 | 4% | 15% | 10.2% | 4% | -20% | 13.6% | -15% | 12% | -14.6% | -37% | -4% | 23.8% | -4% | 7% | -3.9% | -4% | 8% | -2.5% |
| CCCCCCCCCN1CCNC1=S | -5% | 63% | 38.9% | -7% | 30% | -10.4% | 6% | 60% | 71% (active) | -18% | 40% | 0.9% | 34% | 80% (active) | 54.3% | 0% | 61% | 49.5% |
| O=C(Nc1ccc(Cl)c(Cl)c1Cl)Oc1c(Cl)c(Cl)c(Cl)c(Cl)c1Cl | 25% | 97% (active) | 99.5% (active) | 36% | 100% (active) | 99.6% (active) | 43% | 99% (active) | 99.6% (active) | 13% | 99% (active) | 99.2% (active) | 10% | 99% (active) | 98.5% (active) | 20% | 99% (active) | 99.5% (active) |
| O=C(N/C(=C\c1ccc(Br)cc1)c1nc2ccccc2[nH]1)c1ccccc1 | 3% | 59% | 73.4% (active) | -17% | 27% | 95.8% (active) | -2% | 60% | 68% | -6% | 41% | 66.9% | 6% | 78% (active) | 88.4% (active) | 2% | 21% | 96.5% (active) |
| CCN1C2=NC(=O)N(C)C(=O)C2(Cl)C(C(SC)S(=O)(=O)c2ccc(C)cc2)c2ccccc21 (configuration not stated) | 22% | 22% | 88.1% (active) | 7% | 7% | 86.3% (active) | 15% | 15% | 81.7% (active) | 18% | 18% | 90% (active) | 1% | 1% | 89.5% (active) | 2% | 2% | 84.7% (active) |
| Cc1nc2c(cnn2-c2ccccc2)c(=O)o1 | -143% | -140% | 28.3% | -52% | -52% | 2.25% | -57% | -62% | -3.15% | -52% | -45% | -31.2% | -65% | -73% | -0.85% | -115% | -108% | 50.6% |
| CN1C/C(=C\c2ccccc2)C(=O)/C(=C/c2ccccc2)C1 | 13% | 99% (active) | 54.5% | 16% | 100% (active) | 10.2% | 19% | 99% (active) | 19% | 14% | 98% (active) | 52.5% | 10% | 99% (active) | 14.6% | 11% | 99% (active) | 21.4% |
